# Measurements: ChEMBL document CHEMBL1157539, “Thousands of chemical starting points for antimalarial lead identification” (Nature, 2010)
# Tested on: HepG2
# Test: GSK_TCMDC: Percent inhibition of human HepG2 cell line. Test compounds present at 10uM.
# Assay type: functional
row,SMILES,Inhibition [%]
1,CCc1cc(NC2CCN(C)CC2)nc(Nc2ccc(C)cc2)n1,3
2,O=C(C1CC1)N1c2ccccc2CCc2ccccc21,40
3,CCOc1ccc(-c2nc(NC(=O)COc3ccc(OC)cc3)sc2C)cc1,0
4,CCOC(=O)c1ccc(NCc2ccccn2)cc1,0
5,COc1ccc(C2NCCc3c2[nH]c2ccccc32)cc1CN1CCN(c2ccc(F)cc2)CC1.Cl (stereo not drawn),37
6,COc1cc(F)c2ncc(Cl)c(CCN3CCC(NCc4ccc5c(c4)NC(=O)CO5)CC3)c2c1.Cl,32
7,COc1ccc(C(=O)Nc2nonc2-c2ccc(OC)c(OC)c2)cc1Cl,6
8,COc1cccc(Nc2nc(NCCO)c3ccccc3n2)c1.Cl,1
